# Experimental data published in paper PMC8384837, “Expanding the binding specificity for RNA recognition by a PUF domain”.
# Assays:
# Test in all cases: yeast three-hybrid, YBZ-1, SC-Leu-His + 0.5 mM 3-AT, 4 days
# Details in all cases: tags: N-Gal4 AD-HA kept; label: inside an RPR1-promoter hybrid RNA with tandem MS2 sites; ssRNA
# PUM1 PUF domain R4-MRG = PUM1 PUF domain R4-MRG (Homo sapiens, UniProt Q14671 828-1176, N971M;H972R;Q975G)
# Outline: (§1)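 Each repeat of the Pumilio-1 PUF domain was randomized at its three base-contacting residues, and these libraries were co-expressed from a centromeric plasmid with matching RNA elements in strain YBZ-1. After four days on SC-Leu (input) or SC-Leu-His + 0.5 mM 3-AT (selection), the repeat regions were PCR-amplified and Illumina-sequenced. The interaction score compares variant frequency between input and selection as a log change, computed in log2 with a pseudocount of 1 for absent variants.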
# PUM1 PUF domain R4-RYP = PUM1 PUF domain R4-RYP (Homo sapiens, UniProt Q14671 828-1176, N971R;H972Y;Q975P)
# Outline: as §1
# PUM1 PUF domain R4-SNQ = PUM1 PUF domain R4-SNQ (Homo sapiens, UniProt Q14671 828-1176, N971S;H972N)
# Outline: as §1
# PUM1 PUF domain R3-LSA = PUM1 PUF domain R3-LSA (Homo sapiens, UniProt Q14671 828-1176, C935L;R936S;Q939A)
# Outline: as §1
# PUM1 PUF domain R8-KKK = PUM1 PUF domain R8-KKK (Homo sapiens, UniProt Q14671 828-1176, N1122K;Y1123K;Q1126K)
# Outline: as §1
# PUM1 PUF domain R3-VRY = PUM1 PUF domain R3-VRY (Homo sapiens, UniProt Q14671 828-1176, C935V;Q939Y)
# Outline: as §1
# PUM1 PUF domain R8-KWS = PUM1 PUF domain R8-KWS (Homo sapiens, UniProt Q14671 828-1176, N1122K;Y1123W;Q1126S)
# Outline: as §1
# PUM1 PUF domain R5-THL = PUM1 PUF domain R5-THL (Homo sapiens, UniProt Q14671 828-1176, C1007T;R1008H;Q1011L)
# Outline: as §1
# PUM1 PUF domain R4-ARR = PUM1 PUF domain R4-ARR (Homo sapiens, UniProt Q14671 828-1176, N971A;H972R;Q975R)
# Outline: as §1
# PUM1 PUF domain R4-DFC = PUM1 PUF domain R4-DFC (Homo sapiens, UniProt Q14671 828-1176, N971D;H972F;Q975C)
# Outline: as §1
# PUM1 PUF domain R4-MRG, sequence (Q14671 828-1176 N971M/H972R/Q975G): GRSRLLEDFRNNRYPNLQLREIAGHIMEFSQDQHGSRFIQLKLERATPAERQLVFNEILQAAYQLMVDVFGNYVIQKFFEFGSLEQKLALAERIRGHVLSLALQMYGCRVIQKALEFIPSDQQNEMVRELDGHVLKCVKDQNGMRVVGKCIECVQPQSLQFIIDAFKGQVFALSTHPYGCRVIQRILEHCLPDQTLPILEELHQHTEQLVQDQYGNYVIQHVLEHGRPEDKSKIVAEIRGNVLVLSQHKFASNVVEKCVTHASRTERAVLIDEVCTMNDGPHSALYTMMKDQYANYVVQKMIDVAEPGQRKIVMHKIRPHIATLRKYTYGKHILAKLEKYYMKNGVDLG
# PUM1 PUF domain R4-RYP, sequence (Q14671 828-1176 N971R/H972Y/Q975P): as the sequence (Q14671 828-1176 N971M/H972R/Q975G) above, with M144R, R145Y, G148P counted along it
# PUM1 PUF domain R3-LSA, sequence (Q14671 828-1176 C935L/R936S/Q939A): as the sequence (Q14671 828-1176 N971M/H972R/Q975G) above, with C108L, R109S, Q112A, M144N, R145H, G148Q counted along it
# PUM1 PUF domain R8-KKK, sequence (Q14671 828-1176 N1122K/Y1123K/Q1126K): as the sequence (Q14671 828-1176 N971M/H972R/Q975G) above, with M144N, R145H, G148Q, N295K, Y296K, Q299K counted along it
# PUM1 PUF domain R5-THL, sequence (Q14671 828-1176 C1007T/R1008H/Q1011L): as the sequence (Q14671 828-1176 N971M/H972R/Q975G) above, with M144N, R145H, G148Q, C180T, R181H, Q184L counted along it
# PUM1 PUF domain R4-DFC, sequence (Q14671 828-1176 N971D/H972F/Q975C): as the sequence (Q14671 828-1176 N971M/H972R/Q975G) above, with M144D, R145F, G148C counted along it
# PUM1 PUF domain R8-KWS, sequence (Q14671 828-1176 N1122K/Y1123W/Q1126S): as the sequence (Q14671 828-1176 N971M/H972R/Q975G) above, with M144N, R145H, G148Q, N295K, Y296W, Q299S counted along it
# PUM1 PUF domain R4-ARR, sequence (Q14671 828-1176 N971A/H972R/Q975R): as the sequence (Q14671 828-1176 N971M/H972R/Q975G) above, with M144A, G148R counted along it
# PUM1 PUF domain R4-SNQ, sequence (Q14671 828-1176 N971S/H972N): as the sequence (Q14671 828-1176 N971M/H972R/Q975G) above, with M144S, R145N, G148Q counted along it
# PUM1 PUF domain R3-VRY, sequence (Q14671 828-1176 C935V/Q939Y): as the sequence (Q14671 828-1176 N971M/H972R/Q975G) above, with C108V, Q112Y, M144N, R145H, G148Q counted along it
sequence,measurement,setting,value
GGCUAGAACUAGUGGAUCCCCCGGCGCCCGGCGGCUCGAGCCCGGGUAAGUGUAUAUAGUCUGCAUGCCGCCGGGCGCCAUGCCUGCAGGUCGACUCUAGAAAACAUG,binding signal,PUM1 PUF domain R4-MRG,1.61 log2 enrichment (interaction score)
same,binding signal,PUM1 PUF domain R4-RYP,2.78 log2 enrichment (interaction score)
same,binding signal,PUM1 PUF domain R4-SNQ,4.52 log2 enrichment (interaction score)
GGCUAGAACUAGUGGAUCCCCCGGCGCCCGGCGGCUCGAGCCCGGGUAAGUGUAAUUAGUCUGCAUGCCGCCGGGCGCCAUGCCUGCAGGUCGACUCUAGAAAACAUG,binding signal,PUM1 PUF domain R3-LSA,2.8 log2 enrichment (interaction score)
GGCUAGAACUAGUGGAUCCCCCGGCGCCCGGCGGCUCGAGCCCGGGUAAGCGUAAAUAGUCUGCAUGCCGCCGGGCGCCAUGCCUGCAGGUCGACUCUAGAAAACAUG,binding signal,PUM1 PUF domain R8-KKK,3.81 log2 enrichment (interaction score)
GGCUAGAACUAGUGGAUCCCCCGGCGCCCGGCGGCUCGAGCCCGGGUAAGUGUAAAUAGUCUGCAUGCCGCCGGGCGCCAUGCCUGCAGGUCGACUCUAGAAAACAUG,binding signal,PUM1 PUF domain R4-MRG,2.56 log2 enrichment (interaction score)
same,binding signal,PUM1 PUF domain R4-RYP,5.03 log2 enrichment (interaction score)
same,binding signal,PUM1 PUF domain R3-VRY,4.24 log2 enrichment (interaction score)
same,binding signal,PUM1 PUF domain R8-KWS,3.68 log2 enrichment (interaction score)
same,binding signal,PUM1 PUF domain R5-THL,4.39 log2 enrichment (interaction score)
GGCUAGAACUAGUGGAUCCCCCGGCGCCCGGCGGCUCGAGCCCGGGUAAGUGUAAGUAGUCUGCAUGCCGCCGGGCGCCAUGCCUGCAGGUCGACUCUAGAAAACAUG,binding signal,PUM1 PUF domain R3-LSA,4.84 log2 enrichment (interaction score)
GGCUAGAACUAGUGGAUCCCCCGGCGCCCGGCGGCUCGAGCCCGGGUAAGUGUACAUAGUCUGCAUGCCGCCGGGCGCCAUGCCUGCAGGUCGACUCUAGAAAACAUG,binding signal,PUM1 PUF domain R4-MRG,1.34 log2 enrichment (interaction score)
same,binding signal,PUM1 PUF domain R4-ARR,2.99 log2 enrichment (interaction score)
same,binding signal,PUM1 PUF domain R4-DFC,5.67 log2 enrichment (interaction score)
